Test results published in PubChem BioAssay.
Inconclusive results are not listed. Active and inactive are the calls of the source.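 How the source made its calls, unless noted: active means normalized viability below 100% at a tested concentration; inactive means the rest.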

How the values were obtained:
[1] = growth inhibition of DIPG glioma cells, dose response, cell-based, SU-DIPG-XIII, MIPE4.0, CellTiter-Glo, qHTS (AID 1347061; cut-off not given, nearly all actives have AC50 up to about 37 µM;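 further: cells exposed to compound for 48 hours before readout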); conditions: SU-DIPG-XIII viability, CellTiter-Glo ATP luminescence
[2] = growth inhibition of DIPG glioma cells, dose response, cell-based, JHH-DIPG-1, MIPE4.0, CellTiter-Glo, qHTS (AID 1347062; cut-off not given, nearly all actives have AC50 up to about 27 µM;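 on AC50: cells exposed to compound for two days before readout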); conditions: JHH-DIPG-1 viability, CellTiter-Glo ATP luminescence
[3] = growth inhibition of DIPG glioma cells, dose response, cell-based, SU-DIPG-IV, MIPE4.0, CellTiter-Glo, qHTS (AID 1347063; cut-off not given, nearly all actives have AC50 up to about 30 µM;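 further: compound exposure lasted 48 hours before the viability readout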); conditions: SU-DIPG-IV viability, CellTiter-Glo ATP luminescence
[4] = SU-DIPG-VI glioma cell viability, MIPE4.0 library, CellTiter-Glo luminescence, qHTS (AID 1347066; cut-off not given, nearly all actives have AC50 up to about 30 µM;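 further: cells exposed to compound for 48 hours before readout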); conditions: CellTiter-Glo ATP luminescence
[5] = viability loss in pontine glioma line – cell-based, SU-DIPG-XXV, MIPE5.0, CellTiter-Glo, qHTS, dose response (AID 1347065; cut-off not given, nearly all actives have AC50 up to about 26 µM;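 further: cells exposed to compound for 48 hours before ATP readout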); conditions: CellTiter-Glo ATP luminescence
[6] = JHH-DIPG-1 glioma cell viability, MIPE5.0 library, CellTiter-Glo luminescence, qHTS (AID 1347067; cut-off not given, nearly all actives have AC50 up to about 26 µM;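 further: cells exposed to compound for 48 hours before readout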); conditions: JHH-DIPG-1 glioma viability, CellTiter-Glo ATP luminescence
[7] = SU-DIPG-XXV glioma cell viability, MIPE5.0 library, qHTS (AID 1347068; cut-off not given, nearly all actives have IC50 up to about 30 µM)
[8] = sensitizers of A549 cells to miR-34 induction, primary screen, imaging, A549 dox-inducible miR-34, nuclei and caspase counts (AID 1347080;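 active means compounds whose cell count with miR-34 switched on is under 0.7 times the count with it off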); conditions: A549 miR-34 inducible, Hoechst nuclei count, 48 h
[9] = survival rescue of mitochondrial mutant cells in low glucose, primary screen, MELAS cybrids, Rieske KO mouse fibroblasts, CellTiter-Glo (AID 1508586;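 active means mean z-score across replicates of 1.96 or higher in either the MELAS or the Rieske mutant cell line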;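 further: z relative to plate mean and SD of compound and empty wells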)
[10] = ovarian cancer cell viability with rucaparib, profiling panel, oncology-focused library, rucaparib conditional (AID 1508598); conditions: patient-derived ovarian cancer cells, CellTiter-Glo viability, 144 h, stronger effect = lower value
[11] = stronger effect = lower value, cell number ratio, induced over uninduced
[12] = measured here: relative caspase fold change +Dox/-Dox
[13] = measured here: total cells with miR-34 induction, stronger effect = lower value
[14] = measured here: total cells without miR-34 induction

Question: Which outcome [1] does the source give for `Nc1ncnc2c1ncn2[C@@H]1O[C@@H](CO)[C@H](O)[C@@H]1O` here?
Answer: The outcome was “inactive”.

Question: And the outcome [2]?
Answer: The outcome was “inactive”.

Question: What about the outcome [3] of the same compound?
Answer: Its outcome is “inactive”.

Question: What about the outcome [4] of the same compound?
Answer: The outcome was “inactive”.

Question: Which AC50 [1] does the source give for `O=C(C=CC#Cc1cccc(NS(=O)(=O)c2ccccc2)c1)NO` here?
Answer: The AC50 was 14.8 µM (active).

Question: And the AC50 [2]?
Answer: Its AC50 is 9.35 µM (active).

Question: What about the AC50 [3] of the same compound?
Answer: Its AC50 is 4.18 µM (active).

Question: And the AC50 [4]?
Answer: The AC50 was 18.7 µM (active).

Question: Which outcome [1] does the source give for `CN(N=O)C(=O)N[C@H]1C(O)OC(CO)[C@@H](O)[C@@H]1O` (stereo not given in full) here?
Answer: Its outcome is “inactive”.

Question: And the outcome [2]?
Answer: Its outcome is “inactive”.

Question: What about the outcome [3] of the same compound?
Answer: Its outcome is “inactive”.

Question: And the outcome [4]?
Answer: The outcome was “inactive”.

Question: What does the source list for `CC(C)C(=O)Oc1ccc(CO)cc1[C@H](CCN(C(C)C)C(C)C)c1ccccc1`?
Answer: outcome [1]: inactive; outcome [2]: inactive; outcome [3]: inactive; outcome [4]: inactive

Question: With `Nc1n[nH]c2nnc(-c3c(-c4ccccc4)nn4ccccc34)cc12` as the compound, how does the AC50 [1] read?
Answer: Its AC50 is 20.9 µM (active).

Question: And the AC50 [2]?
Answer: Its AC50 is 20.9 µM (active).

Question: What about the AC50 [3] of the same compound?
Answer: The AC50 was 0.209 µM (active).

Question: What about the outcome [5] of the same compound?
Answer: The outcome was “inactive”.

Question: What about the AC50 [4] of the same compound?
Answer: The AC50 was 2.96 µM (active).

Question: And the outcome [6]?
Answer: The outcome was “inactive”.

Question: What about the outcome [7] of the same compound?
Answer: Its outcome is “inactive”.

Question: For `Nc1ccn([C@H]2CS[C@@H](CO)O2)c(=O)n1`, which outcome [1] is on record?
Answer: The outcome was “inactive”.

Question: And the outcome [2]?
Answer: The outcome was “inactive”.

Question: What about the outcome [3] of the same compound?
Answer: Its outcome is “inactive”.

Question: And the outcome [4]?
Answer: Its outcome is “inactive”.

Question: For `CC(NCc1ccc2c(c1)nc(NC(=O)c1ccc(-c3cn[nH]c3)s1)n2CC(C)(C)O)C(C)(C)C` (stereo not given), which AC50 [1] is on record?
Answer: Its AC50 is 3.32 µM (active).

Question: And the AC50 [2]?
Answer: Its AC50 is 0.332 µM (active).

Question: And the AC50 [3]?
Answer: Its AC50 is 0.833 µM (active).

Question: What about the AC50 [4] of the same compound?
Answer: Its AC50 is 5.9 µM (active).

Question: With `N#CC(=C(O)c1ccc(Cl)cc1Cl)c1nc2cc(Cl)ccc2c(=O)[nH]1` as the compound, how does the outcome [1] read?
Answer: The outcome was “inactive”.

Question: And the outcome [2]?
Answer: Its outcome is “inactive”.

Question: And the outcome [3]?
Answer: Its outcome is “inactive”.

Question: And the outcome [4]?
Answer: The outcome was “inactive”.

Question: Which outcome [1] does the source give for `CCCCCCCCCCCCCC(=O)N[C@H](CO)[C@H](O)c1ccc([N+](=O)[O-])cc1` here?
Answer: Its outcome is “inactive”.

Question: What about the AC50 [2] of the same compound?
Answer: Its AC50 is 2.96 µM (active).

Question: What about the AC50 [3] of the same compound?
Answer: The AC50 was 4.69 µM (active).

Question: What about the AC50 [5] of the same compound?
Answer: Its AC50 is 18.6 µM (active).

Question: What about the fold change [8, 11] of the same compound?
Answer: Its fold change is 0.96 (inactive).

Question: What about the fold change [8, 12] of the same compound?
Answer: The fold change was 0.781.

Question: And the cell count [8, 13]?
Answer: Its cell count is 6010.

Question: What about the cell count [8, 14] of the same compound?
Answer: The cell count was 6250.

Question: Which AC50 [1] does the source give for `Nc1nc(F)nc2c1ncn2[C@@H]1O[C@H](CO)[C@@H](O)[C@H]1O` here?
Answer: Its AC50 is 1.05 µM (active).

Question: And the AC50 [2]?
Answer: The AC50 was 0.59 µM (active).

Question: What about the AC50 [3] of the same compound?
Answer: The AC50 was 0.264 µM (active).

Question: And the AC50 [4]?
Answer: The AC50 was 0.833 µM (active).

Question: Which results are given for `CC1COC2(CCN(c3nc(=O)c4cc(C(F)(F)F)cc([N+](=O)[O-])c4s3)CC2)O1` (stereo not given)?
Answer: outcome [1]: inactive; outcome [2]: inactive; outcome [3]: inactive; outcome [5]: inactive; outcome [4]: inactive; outcome [6]: inactive; outcome [7]: inactive; fold change [8, 11]: 0.872 (inactive); fold change [8, 12]: 0.894; cell count [8, 13]: 6990; cell count [8, 14]: 8010; z-score ([9]; MELAS cybrid survival, CellTiter-Glo 48 h, stronger effect = higher value): -0.641 (inactive); z-score ([9]; Rieske KO mouse fibroblast survival, CellTiter-Glo 72 h): -0.174; viability ([10]; at 0.000305 µM, OCI-C5x cells, with rucaparib 10 µM, 100% = cells with rucaparib alone): 115% (inactive); viability ([10]; at 0.000305 µM, OCI-C5x cells, without rucaparib): 107% (inactive); viability ([10]; at 0.000305 µM, OCI-P5x cells, with rucaparib 20 µM, 100% = cells with rucaparib alone): 99.5% (active); viability ([10]; at 0.000305 µM, OCI-P5x cells, without rucaparib): 95.5% (active); viability ([10]; at 0.00122 µM, OCI-C5x cells, with rucaparib 10 µM, 100% = cells with rucaparib alone): 134% (inactive); viability ([10]; at 0.00122 µM, OCI-C5x cells, without rucaparib): 116% (inactive); viability ([10]; at 0.00122 µM, OCI-P5x cells, with rucaparib 20 µM, 100% = cells with rucaparib alone): 105% (inactive); viability ([10]; at 0.00122 µM, OCI-P5x cells, without rucaparib): 94.9% (active); viability ([10]; at 0.00488 µM, OCI-C5x cells, with rucaparib 10 µM, 100% = cells with rucaparib alone): 129% (inactive); viability ([10]; at 0.00488 µM, OCI-C5x cells, without rucaparib): 119% (inactive); viability ([10]; at 0.00488 µM, OCI-P5x cells, with rucaparib 20 µM, 100% = cells with rucaparib alone): 102% (inactive); viability ([10]; at 0.00488 µM, OCI-P5x cells, without rucaparib): 104% (inactive); viability ([10]; at 0.0195 µM, OCI-C5x cells, with rucaparib 10 µM, 100% = cells with rucaparib alone): 126% (inactive); viability ([10]; at 0.0195 µM, OCI-C5x cells, without rucaparib): 112% (inactive); viability ([10]; at 0.0195 µM, OCI-P5x cells, with rucaparib 20 µM, 100% = cells with rucaparib alone): 105% (inactive); viability ([10]; at 0.0195 µM, OCI-P5x cells, without rucaparib): 106% (inactive); viability ([10]; at 0.0781 µM, OCI-C5x cells, with rucaparib 10 µM, 100% = cells with rucaparib alone): 118% (inactive); viability ([10]; at 0.0781 µM, OCI-C5x cells, without rucaparib): 116% (inactive); viability ([10]; at 0.0781 µM, OCI-P5x cells, with rucaparib 20 µM, 100% = cells with rucaparib alone): 107% (inactive); viability ([10]; at 0.0781 µM, OCI-P5x cells, without rucaparib): 103% (inactive); viability ([10]; at 0.313 µM, OCI-C5x cells, with rucaparib 10 µM, 100% = cells with rucaparib alone): 121% (inactive); viability ([10]; at 0.313 µM, OCI-C5x cells, without rucaparib): 118% (inactive); viability ([10]; at 0.313 µM, OCI-P5x cells, with rucaparib 20 µM, 100% = cells with rucaparib alone): 111% (inactive); viability ([10]; at 0.313 µM, OCI-P5x cells, without rucaparib): 108% (inactive); viability ([10]; at 1.25 µM, OCI-C5x cells, with rucaparib 10 µM, 100% = cells with rucaparib alone): 115% (inactive); viability ([10]; at 1.25 µM, OCI-C5x cells, without rucaparib): 130% (inactive); viability ([10]; at 1.25 µM, OCI-P5x cells, with rucaparib 20 µM, 100% = cells with rucaparib alone): 102% (inactive); viability ([10]; at 1.25 µM, OCI-P5x cells, without rucaparib): 108% (inactive); viability ([10]; at 5 µM, OCI-C5x cells, with rucaparib 10 µM, 100% = cells with rucaparib alone): 122% (inactive); viability ([10]; at 5 µM, OCI-C5x cells, without rucaparib): 121% (inactive); viability ([10]; at 5 µM, OCI-P5x cells, with rucaparib 20 µM, 100% = cells with rucaparib alone): 108% (inactive); viability ([10]; at 5 µM, OCI-P5x cells, without rucaparib): 105% (inactive)

Question: With `COc1ccc2cc([S+]([O-])Cc3ncc(C)c(OC)c3C)nc2c1` as the compound, how does the outcome [1] read?
Answer: Its outcome is “inactive”.

Question: And the outcome [2]?
Answer: The outcome was “inactive”.

Question: What about the outcome [3] of the same compound?
Answer: Its outcome is “inactive”.

Question: What about the outcome [4] of the same compound?
Answer: The outcome was “inactive”.

Question: Which outcome [1] does the source give for `CN1[C@@H]2CC(OC(=O)[C@@H](CO)c3ccccc3)C[C@H]1[C@H]1O[C@H]12` (stereo not given in full) here?
Answer: Its outcome is “inactive”.

Question: And the outcome [2]?
Answer: The outcome was “inactive”.

Question: And the outcome [3]?
Answer: The outcome was “inactive”.

Question: And the outcome [4]?
Answer: Its outcome is “inactive”.
